Test results taken from PubChem BioAssay (EPA / NIEHS).
The source made the active and inactive calls. The calls were made as follows: active = hit-call score of the fitted dose curve at least 0.9, where 1 is the maximum; inactive = score below 0.9.

Tests used:
Settings in all cases: mRNA level, 48 h; actives raise or lower the signal
[1] = read-out: Alpha-fetoprotein (AFP) gene, AFP (gene 174); assay: LTEA_HepaRG_AFP: Life Technologies and Expression Analysis (LTEA) Assay for Alpha-fetoprotein (AFP) gene using HepaRG (AID 2283472)
In short: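 HepaRG, single lot; 48 h post-plating -> serum-free induction medium; cpd 8-pt, 100 uM top, half-log, 0.5% DMSO, duplicate, 48 h. RNA -> qRT-PCR AFP, norm ACTB/GAPDH/POLR2A. Bidirectional fit vs DMSO.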

[2] = read-out: BCL2L11 (gene 10018); assay: LTEA_HepaRG_BCL2L11: Life Technologies and Expression Analysis (LTEA) Assay for Bcl-2 (BCL2L11) gene using HepaRG (AID 2283473)
In short: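 Differentiated human HepaRG cells were exposed 48 h in serum-free induction medium to eight half-log concentrations up to 100 uM in 0.5% DMSO, in duplicate. BCL2L11 mRNA was quantified by TaqMan qRT-PCR, normalized to ACTB, GAPDH and POLR2A; induction or repression fitted versus DMSO.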

[3] = read-out: Apolipoprotein A-V (APOA5) gene, APOA5 (gene 116519); assay: LTEA_HepaRG_APOA5: Life Technologies and Expression Analysis (LTEA) Assay for Apolipoprotein A-V (APOA5) gene using HepaRG (AID 2283474)
In short: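 Differentiated HepaRG cells in serum-free induction medium, exposed 48 h in duplicate to eight half-log concentrations topping at 100 uM (0.5% DMSO). APOA5 mRNA by Fluidigm TaqMan qRT-PCR, normalized to ACTB, GAPDH and POLR2A; bidirectional fit versus DMSO.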

[4] = read-out: Apoptosis regulator Bcl-2 (Homo sapiens) (UniProt P10415); assay: LTEA_HepaRG_BCL2: Life Technologies and Expression Analysis (LTEA) Assay for Bcl-2 gene using HepaRG (AID 2283475)
In short: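 HepaRG, plated 48 h then switched to serum-free induction medium; dosed 48 h, 8 conc. (max 100 uM, half-log steps), duplicate, 0.5% DMSO. Lysis in RLT, RNA isolated, TaqMan qRT-PCR for BCL2; ACTB/GAPDH/POLR2A normalisation; bidirectional fit vs DMSO.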

[5] = read-out: Bcl-2 (BID) gene, BID (gene 637); assay: LTEA_HepaRG_BID: Life Technologies and Expression Analysis (LTEA) Assay for Bcl-2 (BID) gene using HepaRG (AID 2283476)
In short: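 Transcript levels of BID, measured by qRT-PCR and normalized to three housekeeping genes, were fitted bidirectionally against DMSO controls. Cells were HepaRG, dosed 48 h at up to 100 uM.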

[6] = read-out: Cytochrome P450 (CYP1A2), CYP1A2 (gene 1544); assay: LTEA_HepaRG_CYP1A2: Life Technologies and Expression Analysis (LTEA) Assay for Cytochrome P450 (CYP1A2) using HepaRG (AID 2283479)
In short: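 Differentiated human HepaRG cells in serum-free induction medium exposed 48 hours in duplicate to 8 half-log concentrations from 100 uM, 0.5% DMSO. CYP1A2 mRNA quantified by qRT-PCR, normalized to ACTB, GAPDH and POLR2A; bidirectional fitting versus DMSO.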

[7] = read-out: Cytochrome P450 (CYP2B6), CYP2B6 (gene 1555); assay: LTEA_HepaRG_CYP2B6: Life Technologies and Expression Analysis (LTEA) Assay for Cytochrome P450 (CYP2B6) using HepaRG (AID 2283481)
In short: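 Differentiated human HepaRG cells in serum-free induction medium, dosed in duplicate for 48 h over 8 half-log concentrations topping at 100 uM (0.5% DMSO). CYP2B6 mRNA measured by TaqMan qRT-PCR, normalized to ACTB, GAPDH, POLR2A; bidirectional fit versus DMSO.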

[8] = read-out: Cytochrome P450 2C19 (Homo sapiens) (UniProt P33261); assay: LTEA_HepaRG_CYP2C19: Life Technologies and Expression Analysis (LTEA) Assay for CYP2C19 using HepaRG (AID 2283482)
In short: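 Differentiated HepaRG cells in serum-free induction medium exposed 48 h in duplicate, 8 concentrations from 100 uM by half-log steps in 0.5% DMSO. CYP2C19 mRNA measured by TaqMan qRT-PCR, normalized to ACTB, GAPDH, POLR2A. Bidirectional fit versus DMSO.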

[9] = read-out: CYP2C8 (gene 1558); assay: LTEA_HepaRG_CYP2C8: Life Technologies and Expression Analysis (LTEA) Assay for CYP2C8 using HepaRG (AID 2283483)
In short: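 Differentiated HepaRG cells in serum-free induction medium exposed 48 h in duplicate to 8 half-log concentrations from 100 uM in 0.5% DMSO. CYP2C8 mRNA by qRT-PCR normalized to ACTB, GAPDH, POLR2A; bidirectional fit versus DMSO.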

[10] = read-out: CYP2C9 (gene 1559); assay: LTEA_HepaRG_CYP2C9: Life Technologies and Expression Analysis (LTEA) Assay for CYP2C9 using HepaRG (AID 2283484)
In short: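 Differentiated human HepaRG cells in serum-free induction medium were exposed 48 h to chemicals in 8-point half-log series from 100 uM (0.5% DMSO), in duplicate. CYP2C9 mRNA was measured by qRT-PCR, normalized to ACTB/GAPDH/POLR2A, with bidirectional fitting versus DMSO.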

[11] = read-out: CYP2E1 (gene 1571); assay: LTEA_HepaRG_CYP2E1: Life Technologies and Expression Analysis (LTEA) Assay for CYP2E1 using HepaRG (AID 2283485)
In short: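 Human liver line HepaRG, plated 48 h, then serum-free induction medium + chemical x 48 h; 8-pt CRC from 100 uM, half-log, 0.5% DMSO, n=2. Readout: CYP2E1 mRNA qRT-PCR vs ACTB/GAPDH/POLR2A; bidirectional fit vs DMSO.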

[12] = read-out: CYP4A11 (gene 1579); assay: LTEA_HepaRG_CYP4A11: Life Technologies and Expression Analysis (LTEA) Assay for CYP4A11 using HepaRG (AID 2283486)
In short: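 Differentiated HepaRG cells, 48 h after plating, exposed in duplicate for 48 h to 8 half-log concentrations up to 100 uM in 0.5% DMSO in serum-free induction medium. CYP4A11 mRNA measured by TaqMan qRT-PCR, normalized to ACTB, GAPDH and POLR2A.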

[13] = read-out: Cytochrome P450 3A4 (Homo sapiens) (UniProt P08684); assay: LTEA_HepaRG_CYP3A4: Life Technologies and Expression Analysis (LTEA) Assay for CYP3A4 using HepaRG (AID 2283487)
In short: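 In a human hepatic line (HepaRG), duplicate wells were treated 48 h with up to 100 uM chemical in half-log dilutions. Endpoint: CYP3A4 mRNA induction or loss relative to 0.5% DMSO vehicle, by qRT-PCR.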

[14] = read-out: DNA damage-inducible transcript 3 (DDIT3), DDIT3 (gene 1649); assay: LTEA_HepaRG_DDIT3: Life Technologies and Expression Analysis (LTEA) Assay for DNA damage-inducible transcript 3 (DDIT3) using HepaRG (AID 2283488)
In short: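 HepaRG plated 48 h, switched to serum-free induction medium, dosed 48 h (100 uM top, half-log, 8 pts, 0.5% DMSO, n=2); RNA isolated; DDIT3 by qRT-PCR; bidirectional curve fit vs DMSO.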

[15] = read-out: Pro-epidermal growth factor (Homo sapiens) (UniProt P01133); assay: LTEA_HepaRG_EGF: Life Technologies and Expression Analysis (LTEA) Assay for Epidermal growth factor (EGF) using HepaRG (AID 2283489)
In short: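 HepaRG cells (~100,000/well, 48 h pre-culture) exposed in duplicate for 48 h in serum-free induction medium to 8 half-log concentrations up to 100 uM in 0.5% DMSO. EGF mRNA by qRT-PCR, normalized to ACTB/GAPDH/POLR2A; bidirectional fit versus DMSO.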

[16] = read-out: Early growth response protein 1 (EGR1) transcription factor, EGR1 (gene 1958); assay: LTEA_HepaRG_EGR1: Life Technologies and Expression Analysis (LTEA) Assay for Early growth response protein 1 (EGR1) transcription factor using HepaRG (AID 2283490)
In short: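 Differentiated HepaRG cells in serum-free induction medium exposed 48 hours, duplicate, to 8 half-log concentrations up to 100 uM in 0.5% DMSO. EGR1 mRNA measured by TaqMan qRT-PCR, normalized to ACTB, GAPDH, POLR2A; bidirectional fit versus DMSO.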

[17] = read-out: Cytochrome P450 3A7 (Homo sapiens) (UniProt P24462); assay: LTEA_HepaRG_CYP3A7: Life Technologies and Expression Analysis (LTEA) Assay for CYP3A7 using HepaRG (AID 2283492)
In short: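 Differentiated HepaRG cells in serum-free induction medium exposed 48 h in duplicate to 8-point half-log series from 100 uM top in 0.5% DMSO. CYP3A7 mRNA by qRT-PCR, normalized to ACTB/GAPDH/POLR2A, bidirectional fit versus DMSO.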

[18] = read-out: CYP3A5 (gene 1577); assay: LTEA_HepaRG_CYP3A5: Life Technologies and Expression Analysis (LTEA) Assay for CYP3A5 using HepaRG (AID 2283493)
In short: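 HepaRG plated 48 h, switched to serum-free induction medium, chemicals added 48 h (max 100 uM, half-log, 0.5% DMSO). RNA isolated; CYP3A5 by TaqMan qRT-PCR. Gain/loss vs DMSO.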

[19] = read-out: Fatty Acid-Binding Protein 1 (FABP1), FABP1 (gene 2168); assay: LTEA_HepaRG_FABP1: Life Technologies and Expression Analysis (LTEA) Assay for Fatty Acid-Binding Protein 1 (FABP1) using HepaRG (AID 2283494)
In short: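 Differentiated human HepaRG cells exposed 48 h in serum-free induction medium to eight half-log concentrations up to 100 uM (0.5% DMSO), duplicate. FABP1 mRNA by qRT-PCR, normalised to ACTB, GAPDH, POLR2A; bidirectional fitting against DMSO.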

[20] = read-out: Cytochrome P450 4A22 (Homo sapiens) (UniProt Q5TCH4); assay: LTEA_HepaRG_CYP4A22: Life Technologies and Expression Analysis (LTEA) Assay for Cytochrome P450 4A22 (CYP4A22) using HepaRG (AID 2283495)
In short: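 Differentiated HepaRG cells in serum-free induction medium exposed 48 h in duplicate to eight half-log concentrations up to 100 uM in 0.5% DMSO. CYP4A22 mRNA quantified by TaqMan qRT-PCR, normalized to ACTB, GAPDH and POLR2A; bidirectional fit versus DMSO.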

Measured: AC50

Cytochrome P450 3A4 (Homo sapiens), sequence (P08684 whole entry, looked up): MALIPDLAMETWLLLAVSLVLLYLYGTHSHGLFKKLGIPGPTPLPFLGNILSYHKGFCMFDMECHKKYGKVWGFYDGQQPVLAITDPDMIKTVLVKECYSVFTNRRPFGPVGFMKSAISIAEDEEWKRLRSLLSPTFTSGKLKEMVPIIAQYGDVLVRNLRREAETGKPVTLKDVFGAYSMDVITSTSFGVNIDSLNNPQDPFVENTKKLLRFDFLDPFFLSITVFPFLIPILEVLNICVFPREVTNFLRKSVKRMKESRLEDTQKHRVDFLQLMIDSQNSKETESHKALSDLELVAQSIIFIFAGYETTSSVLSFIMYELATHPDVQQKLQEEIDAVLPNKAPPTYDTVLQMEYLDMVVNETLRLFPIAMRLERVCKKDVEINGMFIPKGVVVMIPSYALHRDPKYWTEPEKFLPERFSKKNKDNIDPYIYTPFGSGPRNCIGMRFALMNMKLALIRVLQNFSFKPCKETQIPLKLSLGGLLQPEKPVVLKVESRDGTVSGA
Cytochrome P450 2C19 (Homo sapiens), sequence (P33261 whole entry, looked up): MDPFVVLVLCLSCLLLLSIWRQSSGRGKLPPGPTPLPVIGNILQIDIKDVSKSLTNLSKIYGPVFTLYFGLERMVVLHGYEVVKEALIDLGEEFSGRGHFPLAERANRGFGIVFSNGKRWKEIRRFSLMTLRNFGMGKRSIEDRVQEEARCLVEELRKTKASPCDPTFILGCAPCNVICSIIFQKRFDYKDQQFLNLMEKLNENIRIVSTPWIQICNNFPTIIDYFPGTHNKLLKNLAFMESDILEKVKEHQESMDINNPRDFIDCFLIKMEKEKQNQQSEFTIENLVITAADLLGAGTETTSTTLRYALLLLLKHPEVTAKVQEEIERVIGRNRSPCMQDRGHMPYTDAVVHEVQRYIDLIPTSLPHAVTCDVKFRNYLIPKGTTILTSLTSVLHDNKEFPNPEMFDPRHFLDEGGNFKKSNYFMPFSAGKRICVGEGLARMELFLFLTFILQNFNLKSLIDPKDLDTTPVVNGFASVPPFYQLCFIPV
Cytochrome P450 3A7 (Homo sapiens), sequence (P24462 whole entry, looked up): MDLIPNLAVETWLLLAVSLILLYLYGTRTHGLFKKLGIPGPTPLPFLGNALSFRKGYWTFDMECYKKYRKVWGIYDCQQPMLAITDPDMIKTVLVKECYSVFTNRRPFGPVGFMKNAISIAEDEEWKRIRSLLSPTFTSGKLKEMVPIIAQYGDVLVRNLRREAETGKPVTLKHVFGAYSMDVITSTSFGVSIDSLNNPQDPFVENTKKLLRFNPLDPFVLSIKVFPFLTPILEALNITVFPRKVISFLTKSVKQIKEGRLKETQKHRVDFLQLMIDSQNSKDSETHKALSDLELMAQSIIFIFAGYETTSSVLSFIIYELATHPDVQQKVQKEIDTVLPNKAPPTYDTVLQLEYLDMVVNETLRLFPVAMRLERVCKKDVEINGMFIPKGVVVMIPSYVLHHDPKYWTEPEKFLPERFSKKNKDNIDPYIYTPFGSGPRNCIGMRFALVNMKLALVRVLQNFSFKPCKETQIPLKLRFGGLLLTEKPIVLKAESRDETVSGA
Apoptosis regulator Bcl-2 (Homo sapiens), sequence (P10415 whole entry, looked up): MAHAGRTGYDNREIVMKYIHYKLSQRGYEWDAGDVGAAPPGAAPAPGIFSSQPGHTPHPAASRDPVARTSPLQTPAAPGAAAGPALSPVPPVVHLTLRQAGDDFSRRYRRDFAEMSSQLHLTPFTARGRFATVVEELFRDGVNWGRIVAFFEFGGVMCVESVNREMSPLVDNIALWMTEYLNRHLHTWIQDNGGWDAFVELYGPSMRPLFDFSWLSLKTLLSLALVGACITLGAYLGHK

Clc1cccc(Cl)c1
inactive: all assays above

OCCN(CCO)CCO
active: [7] 21.1 µM
inactive: all other assays above

Clc1cccc(Cl)c1Cl
inactive: all assays above

CN(C)C(=S)S
active: [6] 72.3 µM | [7] 29.7 µM
not listed: [15] | [20]
inactive: all other assays above

CCCCCCCCCCCCc1cccc(S(=O)(=O)O)c1
active: [6] 45 µM | [8] 22.7 µM | [9] 45 µM | [12] 21.6 µM | [13] 18.9 µM | [14] 45 µM | [17] 20.4 µM | [20] 25.6 µM
inactive: all other assays above

CC(C)(C)c1ccccc1O
active: [7] 1.63 µM | [8] 1.47 µM | [9] 6.35 µM | [11] 15.1 µM | [13] 12.6 µM | [17] 4.77 µM
inactive: all other assays above

CC(C)O.CC(C)O.OCCN(CCO)CCO.OCCN(CCO)CCO.[Ti]
active: [11] 50 µM
not listed: [7]
inactive: all other assays above

N#Cc1cccnc1
inactive: all assays above

Cc1cc(C)cc(C)c1
inactive: all assays above

Oc1cc(Cl)c(Cl)cc1Cl
inactive: all assays above

COc1ccccc1N
active: [7] 24.3 µM
inactive: all other assays above

Oc1c(Cl)cc(Cl)cc1Cl
inactive: [1] | [2] | [3] | [4] | [5] | [14] | [15] | [16] | [19]

O=C(O)C1(c2ccc3c(c2)OC[C@H](Cc2ccc(-c4ccccc4)cc2)[C@H]3O)CCCC1
active: [6] 25 µM | [11] 84.5 µM | [13] 4.6 µM | [14] 50 µM | [16] 81.7 µM | [18] 77 µM | [19] 83.9 µM
inactive: all other assays above

O=C(N[C@H]1CN2CCC1CC2)c1ccc2c(c1)OCCO2
inactive: all assays above
